Only some compounds are listed: those with a hit (about 3.5% of all), similar ones and a draw of the others.
GPR151 ag: human GPR151 activation; PathHunter beta-arrestin GPR151 cells, luminescence; activation, % at 11.2 µM; 650,000 compounds, 1% hits; in the data active = activation above about 4.9%;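 note: 0% = median of compound wells and 100% = cells with positive control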
TEAD-YAP block: TEAD-YAP interaction inhibition. HEK-TIYL cells, TEAD-Gal4/YAP UAS-luciferase luminescence. inhibition, % at 9.12 µM. AID 1259422. 640,000 compounds, 1.4% hits; in the data active = inhibition above about 32%;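 note: 0% = median of test compound wells and 100% = reference inhibitor wells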
FBW7 activator: activators of human E3 ligase FBW7. 650,000 compounds, 0.13% hits. Q969H0. normalized activity (activation), % at 26.1 µM. AID 1259310. AlphaScreen FBW7–phospho-cyclin E peptide binding, activator screen; in the data active = normalized activity above about 1.9%;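 note: purified mutant Fbw7 with reduced substrate affinity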
MITF primary: human MITF inhibition, primary screen | AlphaScreen MITF homodimerization, bead proximity signal | inhibition, % at 2.6 µM | 650,000 compounds, 0.91% hits; in the data active = inhibition above about 50%;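 note: 0% = vehicle wells with protein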
GPR151 confirm: human GPR151 activation, confirmation screen; shares compounds with GPR151 ag; GPR151 PathHunter beta-arrestin cells, luminescence, 90 min; % of EA-reagent control over plate median; activation, % at 11.2 µM; 6,700 tested, under 10 active;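 active = mean percent activation across replicates above the confirmation screen cutoff of 4.91%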
GPR119 ag: GPR119 activation, counter-screen for GPR151 activators. shares compounds with GPR151 ag. GPR119 PathHunter beta-arrestin cells, luminescence, 90 min; 0 = compound-well median, 100 = enzyme-acceptor control. activation, % at 11.2 µM. 6,700 compounds, 0.3% hits;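 active = mean percent activation in the counterscreen above 29.09%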;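 note: counterscreen on off-target GPR119 to flag nonselective hits from the GPR151 activator screen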
* marks the source's active call; other numbers are inactive results; . = no result given; ! = a repeat was not active.

SMILES	GPR151 ag	TEAD-YAP block	FBW7 activator	MITF primary	GPR151 confirm	GPR119 ag
COc1cccc(C2C(C(=O)OC3CCCC3)=C(C)NC3=C2C(=O)CC(c2ccccc2)C3)c1OC (configuration not stated)	-1	4	0	-19	.	.
C/C(=N\Nc1cc(-n2cc(C)cn2)ncn1)c1cccc([N+](=O)[O-])c1	19*	10	0	14	0	4
CCOc1ccc(C)cc1S(=O)(=O)n1c(C)nc2ccccc21	7.2*	0	0	-3	0	3
O=C(c1nc2sccn2c1CNCC(c1cccnc1)N1CCOCC1)N1CCCC1 (configuration not stated)	9.8*	13	0	6	0	-1
O=C(Cc1ccccc1)Nc1ncc(Cc2ccccc2)s1	-1	-1	0	6	.	.
COc1ccc(N2CC(NC(=O)NC(c3ccccc3)c3ccccc3)CC2=O)cc1 (configuration not stated)	6.1*	11	0	-7	0	1
COc1ccc(CSc2nnnn2C)cc1F	5.5*	-8	0	3	0	-7
COc1cccc(C(=O)COC(=O)c2ccc3c(c2)OCO3)c1	5.3*	-3	0	-10	0	2
Nc1nnnn1/N=C/C=C/c1cccc([N+](=O)[O-])c1	1	1	1	23	.	.
Cc1ccc(NC(=O)CSc2nc3[nH]ncc3c(=O)n2-c2ccc(Br)cc2)cc1Cl	7.5*	22	0	-7	0	9
CN(C)CCOC1=Cc2ccccc2Sc2ccc(Cl)cc21	5.7*	.	1	12	0	-6
Cc1ccc(-c2ncn(-c3ccc(Nc4ncc5ccc(Br)cc5n4)cc3)n2)cn1	1	4	0	-7	.	.
COc1ccc(NC(=O)CCNc2c(N3CCCC3)c(=O)c2=O)cc1	6.1*	14	1	14	0	-5
CS(=O)(=O)N1CCC(Oc2cccc(C(=O)NCCCOc3cccnc3)c2)CC1	5.0*	6	0	0	0	5
COCc1c(C(=O)N/N=C/c2ccc(Cl)cc2)nnn1-c1nonc1N	0	4	0	6	.	.
O=C(O)CCCC(=O)N1CCC(N2C(=O)Cc3ccccc32)CC1	9.2*	-6	0	-6	-1	-11
Cc1cc(CSc2ccccc2)ccc1NS(C)(=O)=O	5.3*	-26	0	4	0	-4
O=C1C(=O)N(CNC2CCCCC2)c2ccccc21	0	6	0	6	.	.
Cc1ccc2c(c1)c(=O)c(C(=O)c1ccccc1)cn2CC(=O)Nc1ccc2c(c1)OCO2	1	-4	0	21	.	.
CCOC(=O)C1=C(O)/C(=C/c2ccc(C(=O)OC)cc2)SC1=NC(=O)c1ccccc1	6.7*	0	0	4	0	-2
COc1ccc(C(=O)CC2(O)C(=O)N(Cc3ccccc3C)c3ccccc32)cc1[N+](=O)[O-] (configuration not stated)	0	10	0	6	.	.
COc1ccc2c(c1)NC1(CCCN(CCN3C(=O)c4ccccc4C3=O)C1)c1cccn1-2 (configuration not stated)	5.4*	1	0	-3	1	-2
COC(=O)c1ccc(OC(=O)C2CC(=O)N(c3ccc(C)cc3C)C2)cc1 (configuration not stated)	5.0*	14	0	8	0	-10
Cc1ccc(-c2ccc3c(c2)CC(CNC(=O)Cc2nc(-c4ccccc4)n[nH]2)O3)nc1 (configuration not stated)	1	1	0	7	.	.
O=C(CCCCCn1c(=S)[nH]c2ccsc2c1=O)NCc1ccco1	2	-11	0	-1	.	.
SMILES	GPR151 ag	TEAD-YAP block	FBW7 activator	MITF primary	GPR151 confirm	GPR119 ag
CCOC(=O)c1c(C)[nH]c(NC(=O)Nc2ccc(OCC)cc2)c1C	6.0*	3	0	-6	1	4
CNC(=O)CSc1nnc(-c2cccnc2)n1CCc1ccccc1	0	-3	0	-8	.	.
O=C(c1ccccc1[N+](=O)[O-])N1CCN(C(c2ccccc2)c2ccccc2)CC1	-2	-2	1	0	.	.
COC(=O)c1ccc(N2N=C(C)/C(=C/c3ccc(C)s3)C2=O)cc1	0	2	0	-3	.	.
OC1CCN(Cc2cccc(F)c2)CC1	0	1	0	28	.	.
CCOc1cccc2cc(-c3csc(Nc4ccccc4Cl)n3)c(=O)oc12	2	7	0	0	.	.

Screens as filed in PubChem BioAssay.
